For 58 compounds, caspase activation results are on record in PubChem BioAssay AID2241 (Broad Institute, 2010).

The campaign covered roughly 21,000 compounds. About 110 (0.52%) were called active. Only a selection was taken, and actives are over-represented in it overall. Unmarked numbers belong to inactive results.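 How the source made its calls: active means most replicate scores above 10, or exactly half above 10 with mean activity above 10; inconclusive means mean activity below 10 while half the replicates exceed 10; inactive means most replicate scores below 10.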

The assay can be described thus: caspase activation in A1-primed MEFs – cell-based, CaspaseGlo luminescence, A1 inhibitor project, primary screen (AID 2241).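 Further: effector caspase 3 and 7 activity cleaving a DEVD luciferin substrate.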 Conditions: MEF A1-2A-BIM cells, caspase-Glo luminescence, 3 h; active compounds read high; percent of clofoctol signal, DMSO as zero; concentration not given here.
On to `O=C(CNC(=S)N(Cc1ccccc1)Cc1ccccc1F)N1CCCC1`, for which the caspase activation was 0.68%.

For the compound `O=C(NCc1ccc2c(c1)OCO2)c1ccc(Cl)cc1`, the caspase activation is -0.323%.

Consider `O=C(Nc1ccccc1)Nc1ccc(C2SCCS2)cc1`, for which the caspase activation was -6.29%.

For `CC(C)(C)c1ccc(/C=C/C(=O)NC2CCS(=O)(=O)C2)cc1` (stereo not drawn), the caspase activation was -0.861%.

Take `CC(=O)Nc1ccc(S(=O)(=O)CCO)cc1`: the caspase activation is 2.64%.

Regarding `C[C@@H]1CN([C@@H](C)CO)C(=O)c2cc(NS(=O)(=O)c3ccccc3)ccc2O[C@H]1CN(C)S(=O)(=O)c1ccc(Cl)cc1`, the caspase activation was 0.207%.

Consider `CCCOC(=O)c1cc2ccccc2oc1=O`, for which the caspase activation was -1.82%.

`O=C1c2ccccc2C(=O)C1c1cc(=O)[nH]c2c1ccc1ccccc12`: the caspase activation was -0.299%.

`CN(CCOC(=O)C1c2ccccc2Oc2ccccc21)Cc1ccccc1`: the caspase activation was 1.21%.

Turning to `C[C@H](CO)N1C[C@H](C)[C@@H](CN(C)Cc2ccccc2)Oc2ccc(NC(=O)Nc3ccc4c(c3)OCO4)cc2C1=O`, the caspase activation was 0.17%.

In the case of `O=S(=O)(NCc1ccc(-c2cccs2)cc1)c1cccs1`, the caspase activation is 0.285%.

Regarding `Cc1ccc(C(=O)NC(NCc2ccco2)(C(F)(F)F)C(F)(F)F)cc1`, the caspase activation is -0.256%.

In the case of `CCc1nnc(NC(=O)c2cc(S(=O)(=O)N3CCc4ccccc43)cn2C)s1`, the caspase activation is 1.26%.

Consider `C[C@@H]1CN([C@@H](C)CO)C(=O)c2cc(NS(=O)(=O)c3ccccc3)ccc2O[C@H]1CN(C)CC1CCCCC1`, for which the caspase activation is -0.065%.

As to `C[C@@H]1CN([C@@H](C)CO)C(=O)c2cc(NC(=O)c3ccncc3)ccc2O[C@H]1CN(C)S(=O)(=O)c1ccc(Cl)cc1`, the caspase activation is -0.107%.

Consider `CCOC(=O)c1cc(=O)c2ccc(OCc3ccccc3)cc2o1`, for which the caspase activation was -1.74%.

Consider `O=C(Nc1cccc(-c2nc3ccccc3o2)c1)c1cccc(OCc2ccccc2)c1`, for which the caspase activation is 34% (active).

As to `CC(C(=O)NC1CCCC1)n1c2ccccc2c2cnn(C)c(=O)c21` (stereo not drawn), the caspase activation is -0.382%.

`COc1ccc(-c2cc(C(F)(F)F)nc(SCC(=O)N3CCCCCC3)n2)cc1OC`: the caspase activation is -1.22%.

Turning to `NC(=O)N1CCc2ccccc21`, the caspase activation was 0.412%.

In the case of `CC(C)OC(=O)C1=c2s/c(=C\c3cccnc3)c(=O)n2C(N)=C(C#N)C1c1cccnc1` (stereo not drawn), the caspase activation was -0.566%.

Consider `COc1ccc(CN(C)C[C@@H]2Oc3ccc(NC(=O)NC(C)C)cc3C(=O)N([C@@H](C)CO)C[C@H]2C)cc1`, for which the caspase activation is -0.804%.

Turning to `CCOC(=O)c1cnc2cc(C(F)(F)F)ccc2c1N1CCCCCC1`, the caspase activation is 0.00836%.

For the compound `O=c1c2ccccc2nc(SCc2cccc(F)c2)n1C1CC1`, the caspase activation was -0.676%.

With `OC(c1nc2ccccc2[nH]1)C(O)C(O)C(O)c1nc2ccccc2[nH]1` (stereo not drawn), the caspase activation was 0.0552%.

In the case of `O=C(COc1ccccc1)NCCc1nc2ccccc2n1Cc1ccccc1`, the caspase activation is 0.301%.

Consider `Cc1cccc(NC(=O)C2C3CC/C=C\CCC32)c1` (stereo not drawn), for which the caspase activation is 1.35%.

`C[C@@H]1CN([C@H](C)CO)C(=O)c2cc(NC(=O)Cc3cn(C)c4ccccc34)ccc2O[C@@H]1CN(C)S(=O)(=O)c1cccs1`: the caspase activation is -0.00537%.

For `N#CCNC(=O)CN1C(=O)c2ccccc2C1=O`, the caspase activation was 0.74%.

On to `CC[C@H]1CN2CCc3cc(OC)c(OC)cc3[C@@H]2C[C@@H]1C[C@H]1NCCc2cc(OC)c(OC)cc21`, for which the caspase activation is 18.2% (active).

Regarding `Cc1sc2nc3n(c(=O)c2c1C)N=C(c1ccc(F)cc1)CS3`, the caspase activation was -1.09%.

`CC1CCC(C(C)C)C(=O)/C1=C\c1ccc(NC(=O)CCC(=O)O)cc1` (stereo not drawn): the caspase activation is -1.52%.

As to `CN(C)c1ccc(/C=C(\C#N)S(=O)(=O)c2ccccc2)cc1C#N`, the caspase activation is 0.997%.

Turning to `O=C1CCCCC1C(=O)c1ccccc1` (stereo not drawn), the caspase activation is -0.0515%.

With `COc1nnc(-c2ccc(C)c(S(=O)(=O)N(C)C)c2)c2ccccc12`, the caspase activation is 0.109%.

Consider `CC1CCC(NC(=O)Cn2ncn3c(cc4sccc43)c2=O)CC1` (stereo not drawn), for which the caspase activation was -0.216%.

Take `CCc1ccc(NC(=O)CN(C)S(=O)(=O)c2cc(Br)cnc2N)cc1`: the caspase activation was -0.325%.

In the case of `CC1(C)CC(=O)C=C(Nc2ccccc2)C1`, the caspase activation was 0.527%.

With `C[C@H]1CN([C@@H](C)CO)C(=O)c2cc(NC(=O)CCC(F)(F)F)ccc2O[C@H]1CN(C)Cc1ccc(C(=O)O)cc1`, the caspase activation was 0.236%.

Regarding `COc1ccc(NC(=O)N(C)C[C@H]2Oc3ccc(NS(=O)(=O)c4cccs4)cc3C(=O)N([C@@H](C)CO)C[C@H]2C)cc1`, the caspase activation is 0.747%.

For `COc1ccc(S(=O)(=O)N(C)C[C@H]2Oc3ccc(NC(=O)Nc4c(C)noc4C)cc3C(=O)N([C@H](C)CO)C[C@H]2C)cc1`, the caspase activation was -0.141%.

For `FC(F)(F)c1ccnc(Oc2ccc(C3=NCCS3)cc2)c1`, the caspase activation was -5.95%.

Consider `Cc1ccc(O)c(C(C)(C)C)c1`, for which the caspase activation is -0.605%.

As for `Cc1nc2ccccn2c1-c1ccnc(SCC(=O)c2ccc(Cl)cc2)n1`, the caspase activation is 2.75%.

Turning to `C[C@@H]1CN([C@H](C)CO)C(=O)c2cc(NS(=O)(=O)c3ccc(F)cc3)ccc2O[C@H]1CN(C)Cc1ccncc1`, the caspase activation is 0.648%.

Turning to `O=C(COC(=O)c1cc2ccccc2oc1=O)c1ccccc1`, the caspase activation was -0.224%.

For `CCCNC(=O)c1ccc2c(c1)N(Cc1ccc(F)cc1)CCS2`, the caspase activation is -0.988%.

`COc1ccc(S(=O)(=O)N(C)C[C@@H]2Oc3ccc(NC(=O)Nc4c(C)noc4C)cc3C(=O)N([C@H](C)CO)C[C@@H]2C)cc1`: the caspase activation is -0.0515%.

`CC1(C)CC(=O)C(C=NCc2cccnc2)=C(O)C1`: the caspase activation is 1.24%.

Consider `CCOC(=O)c1cc(-c2ccnn2S(=O)(=O)c2ccc(C)cc2)on1`, for which the caspase activation was -0.165%.

`CCN1C(=O)c2cccc3c(NC(=S)NC(=O)c4ccccc4)ccc1c23`: the caspase activation is 11.5% (active).

Turning to `O=C(Nc1ccc(Cl)cc1)Nc1ccc(N2CCN(c3ncccc3C(F)(F)F)CC2)nc1`, the caspase activation is -0.335%.

As to `O=C(c1cccc(Cl)c1)N(Cc1ccccc1)Cc1ccccc1`, the caspase activation was -0.527%.

Take `CC(C)CC1NC(=O)N(c2ccccc2)C1=O` (stereo not drawn): the caspase activation is 0.301%.

Take `COC(=O)c1c(C)c(=O)[nH]c2ccccc12`: the caspase activation is 0.776%.

`C[C@H]1CN([C@@H](C)CO)C(=O)c2cc(NC(=O)Nc3ccccc3)ccc2O[C@H]1CN(C)C(=O)Nc1ccc(F)cc1`: the caspase activation is 0.365%.

In the case of `Cc1noc(C)c1NC(=O)N(C)C[C@H]1Oc2ccc(NS(=O)(=O)c3ccc(F)cc3)cc2C(=O)N([C@@H](C)CO)C[C@H]1C`, the caspase activation was 0.124%.

As for `c1ccc(-c2nc3ccccc3o2)cc1`, the caspase activation is -5.88%.
